Reference: PubChem BioAssay (NCI)
Compounds without any hit were thinned out: in the full panel of roughly 83,000, 20% have a hit.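 Interpretation: 100, growth as untreated; towards 0, rising growth inhibition; 0, no net growth; 0 to -100, cell death. Compounds scoring below 10 were considered active.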 A number with no mark means an inactive call. The source made the active and inactive calls.

Each compound was assayed on TK-10 renal (assay: NCI-60 one-dose screen, 48 h (100 = growth as untreated, 0 = no growth, -100 = all killed)). Settings: 10 µM unless noted.

| SMILES | growth |
| --- | --- |
| C=CCSc1nc2ccccc2cc1/C=N/O | 108% |
| COc1cc2ncn3c(=O)c4c5c(sc4nc3c2cc1OC)CCCC5 | 140% |
| CCn1c(C)nc2cc(C(N)=O)ccc21 | 98% |
| O=C(CCCCCCN1CC(=O)N2[C@@H](c3ccccc3Cl)c3[nH]c4ccccc4c3C[C@H]2C1=O)NO | 68.9% |
| Cc1nn(-c2ccccc2)c2nc3c(c(-c4ccc(Cl)cc4)c12)CNC1(CCSCC1)N3 | 107% |
| CCCCCc1nc2c(c3c1CCCC3)CCCC2 | 77.2% |
| CCCCN(CCCC)CC(C)(C)C(O)c1ccc(OC)c2ccccc12 (stereo unspecified) | 51.4% |
| COc1ccc(/C=C/c2c(C(=O)/C=C/c3ccc(F)cc3)c(C)nc3ccccc23)cc1 | 110% |
| O=C1CCC2=C3C4CCCCC4C(=O)C4CCCC(OC2C1)C34 (stereo unspecified) | 64.3% |
| O=C(/C=C/c1cccc(O)c1)c1cccc(-n2cc(-c3ccc4ccccc4c3)[nH]c2=O)c1 | -5.34% (active) |
| OC(COc1ccccc1Cl)COc1ccccc1Cl | 102% |
| C[C@]12CC[C@@H]3c4cc(OC(F)F)c(O)cc4CC[C@H]3[C@@H]1CC[C@@H]2OS(N)(=O)=O | 93.2% |
| NC[C@H](O)c1ccc(O)c(O)c1 | 97.7% |
| O=C(NCCCNc1cc(-c2cn(-c3ccccc3)nc2-c2cccc(O)c2)ccn1)c1ccc(F)cc1 | 60.4% |
| Cc1c(C(=O)NC(Cc2ccccc2)C(O)C(=O)NCc2ccc(F)cc2)[nH]c2ccccc2c1=O (stereo unspecified) | 102% |
| O=Cc1ccc(O)c2ncccc12 | 94% |
| CCc1ccccc1-n1c(-c2ccc(Cl)cc2)cc(-c2ccc(Cl)cc2)c(C#N)c1=O | 94.5% |
| O=C(NCCCNc1cc(-c2cn(-c3ccccc3)nc2-c2cccc(O)c2)ccn1)c1cccc(O)c1 | 115% |
| O=C(NCCCNc1cc(-c2cn(-c3ccccc3)nc2-c2cccc(O)c2)ccn1)c1ccccc1 | 67.3% |

| SMILES | growth |
| --- | --- |
| C[C@H]1[C@H]2[C@H]3CC[C@@H]4[C@@]5(C)C/C(=C/c6cccnc6)C(=O)C(C)(C)[C@@H]5CC[C@@]4(C)[C@]3(C)CC[C@]23CO[C@]1(C)[C@@H](C(=O)/C=C\c1cccnc1)C3 | -14.5% (active) |
| O=C(Nc1cccc(Oc2nnc(Cl)c3ccccc23)c1)Nc1ccc(Cl)c(C(F)(F)F)c1 | -51.5% (active) |
| Nc1cc2c3c(cccc3c1)C(=O)N(CCN1CCCC1)C2=O | 105% |
| COc1cccc(-c2nn(-c3ccccc3)cc2-c2ccnc(NCCNC(=O)Nc3ccccc3)c2)c1 | 73.8% |
| Fc1ccc(CNc2c3ccccc3nc3ccccc23)cc1F | 51.1% |
| COc1cccc(-c2nn(-c3ccccc3)cc2-c2ccnc(NCCNC(=O)Nc3ccc(Cl)c(Cl)c3)c2)c1 | 40.2% |
| c1coc(-c2c3ccc(=[N+]4CCCCC4)cc-3oc3cc(N4CCCCC4)ccc23)c1 | -93.3% (active) |
| O=[N+]([O-])c1ccc(OCCO)cc1 | 117% |
| O=C(Nc1cccc(Cl)c1)c1cc(N=Nc2ccc([N+](=O)[O-])cc2Cl)ccc1O | 136% |
| CC(C)(C)OC(=O)Nc1ccc2c(c1)C(NC(=O)Nc1cccc(C#N)c1)CC(C)(C)O2 (stereo unspecified) | 39.3% |
| c1ccc(-c2nc([P+](c3ccccc3)(c3ccccc3)c3ccccc3)c(N3CCOCC3)o2)cc1 | 29.9% |
| Cc1ccc(Cl)c(NS(=O)(=O)c2ccc(-c3cnc(C4CC4)o3)cc2)c1 | 68.5% |
| COc1ccc(-c2nc3c(c(=O)n2C(C)=O)C(c2ccc(Cl)cc2)c2sc4c(Cl)cccc4c2O3)cc1 (stereo unspecified) | -35.6% (active) |
| NC(=O)c1ccc[n+](Cc2ccc(Cl)cc2Cl)c1 | 88.4% |
| COc1cc(-c2nn(-c3ccccc3)cc2-c2ccnc(NCCNS(=O)(=O)c3ccc(Cl)cc3)n2)ccc1Cl | 43% |
| COc1cccc(-c2nn(-c3ccccc3)cc2-c2ccnc(NCCNC(=O)Nc3cccc(C(F)(F)F)c3)c2)c1 | 57.7% |
| Nc1n[nH]c(-c2cc(Cl)ccc2O)c1-c1ccccc1 | 106% |
| C[n+]1cc2cc(C(N)=O)[nH]c3c(=N)c(Cl)c(N)c1c23 | 73.9% |
| CN(C)CC1C(=O)O[C@H]2[C@H]1CC/C(COC(=O)c1cc3ccccc3[nH]1)=C\CC[C@@]1(C)O[C@@H]21 (stereo partly specified) | -89.2% (active) |

The compounds below were run on ACHN renal in the same assay as above. Settings: 10 µM unless noted.

| SMILES | growth |
| --- | --- |
| C=CCSc1nc2ccccc2cc1/C=N/O | 87.6% |
| COc1cc2ncn3c(=O)c4c5c(sc4nc3c2cc1OC)CCCC5 | 103% |
| CCn1c(C)nc2cc(C(N)=O)ccc21 | 96.7% |
| O=C(CCCCCCN1CC(=O)N2[C@@H](c3ccccc3Cl)c3[nH]c4ccccc4c3C[C@H]2C1=O)NO | 81.7% |
| Cc1nn(-c2ccccc2)c2nc3c(c(-c4ccc(Cl)cc4)c12)CNC1(CCSCC1)N3 | 103% |
| CCCCCc1nc2c(c3c1CCCC3)CCCC2 | 82.9% |
| CCCCN(CCCC)CC(C)(C)C(O)c1ccc(OC)c2ccccc12 (stereo unspecified) | 56.5% |
| COc1ccc(/C=C/c2c(C(=O)/C=C/c3ccc(F)cc3)c(C)nc3ccccc23)cc1 | 49.2% |
| O=C1CCC2=C3C4CCCCC4C(=O)C4CCCC(OC2C1)C34 (stereo unspecified) | -23.3% (active) |
| O=C(/C=C/c1cccc(O)c1)c1cccc(-n2cc(-c3ccc4ccccc4c3)[nH]c2=O)c1 | -40.7% (active) |
| OC(COc1ccccc1Cl)COc1ccccc1Cl | 97.3% |
| C[C@]12CC[C@@H]3c4cc(OC(F)F)c(O)cc4CC[C@H]3[C@@H]1CC[C@@H]2OS(N)(=O)=O | 50.7% |
| NC[C@H](O)c1ccc(O)c(O)c1 | 90.1% |
| O=C(NCCCNc1cc(-c2cn(-c3ccccc3)nc2-c2cccc(O)c2)ccn1)c1ccc(F)cc1 | 51.7% |
| Cc1c(C(=O)NC(Cc2ccccc2)C(O)C(=O)NCc2ccc(F)cc2)[nH]c2ccccc2c1=O (stereo unspecified) | 107% |
| O=Cc1ccc(O)c2ncccc12 | 110% |
| CCc1ccccc1-n1c(-c2ccc(Cl)cc2)cc(-c2ccc(Cl)cc2)c(C#N)c1=O | 98.8% |
| O=C(NCCCNc1cc(-c2cn(-c3ccccc3)nc2-c2cccc(O)c2)ccn1)c1cccc(O)c1 | 89.4% |
| O=C(NCCCNc1cc(-c2cn(-c3ccccc3)nc2-c2cccc(O)c2)ccn1)c1ccccc1 | 45.8% |

| SMILES | growth |
| --- | --- |
| C[C@H]1[C@H]2[C@H]3CC[C@@H]4[C@@]5(C)C/C(=C/c6cccnc6)C(=O)C(C)(C)[C@@H]5CC[C@@]4(C)[C@]3(C)CC[C@]23CO[C@]1(C)[C@@H](C(=O)/C=C\c1cccnc1)C3 | -22.2% (active) |
| O=C(Nc1cccc(Oc2nnc(Cl)c3ccccc23)c1)Nc1ccc(Cl)c(C(F)(F)F)c1 | -8.47% (active) |
| Nc1cc2c3c(cccc3c1)C(=O)N(CCN1CCCC1)C2=O | 4.18% (active) |
| COc1cccc(-c2nn(-c3ccccc3)cc2-c2ccnc(NCCNC(=O)Nc3ccccc3)c2)c1 | 68.9% |
| Fc1ccc(CNc2c3ccccc3nc3ccccc23)cc1F | 19.3% |
| COc1cccc(-c2nn(-c3ccccc3)cc2-c2ccnc(NCCNC(=O)Nc3ccc(Cl)c(Cl)c3)c2)c1 | 14.6% |
| c1coc(-c2c3ccc(=[N+]4CCCCC4)cc-3oc3cc(N4CCCCC4)ccc23)c1 | -95.9% (active) |
| O=[N+]([O-])c1ccc(OCCO)cc1 | 104% |
| O=C(Nc1cccc(Cl)c1)c1cc(N=Nc2ccc([N+](=O)[O-])cc2Cl)ccc1O | 82.4% |
| CC(C)(C)OC(=O)Nc1ccc2c(c1)C(NC(=O)Nc1cccc(C#N)c1)CC(C)(C)O2 (stereo unspecified) | 50.9% |
| c1ccc(-c2nc([P+](c3ccccc3)(c3ccccc3)c3ccccc3)c(N3CCOCC3)o2)cc1 | 13.2% |
| Cc1ccc(Cl)c(NS(=O)(=O)c2ccc(-c3cnc(C4CC4)o3)cc2)c1 | 36% |
| COc1ccc(-c2nc3c(c(=O)n2C(C)=O)C(c2ccc(Cl)cc2)c2sc4c(Cl)cccc4c2O3)cc1 (stereo unspecified) | 8.98% (active) |
| NC(=O)c1ccc[n+](Cc2ccc(Cl)cc2Cl)c1 | 109% |
| COc1cc(-c2nn(-c3ccccc3)cc2-c2ccnc(NCCNS(=O)(=O)c3ccc(Cl)cc3)n2)ccc1Cl | 15.4% |
| COc1cccc(-c2nn(-c3ccccc3)cc2-c2ccnc(NCCNC(=O)Nc3cccc(C(F)(F)F)c3)c2)c1 | 35.1% |
| Nc1n[nH]c(-c2cc(Cl)ccc2O)c1-c1ccccc1 | 61.3% |
| C[n+]1cc2cc(C(N)=O)[nH]c3c(=N)c(Cl)c(N)c1c23 | 39% |
| CN(C)CC1C(=O)O[C@H]2[C@H]1CC/C(COC(=O)c1cc3ccccc3[nH]1)=C\CC[C@@]1(C)O[C@@H]21 (stereo partly specified) | -82.4% (active) |
